Results on 40 sequences are retold here after PMC11006913.

Chain of HOXC9 (Homo sapiens, UniProt P31274 178-260) (P31274 178-260): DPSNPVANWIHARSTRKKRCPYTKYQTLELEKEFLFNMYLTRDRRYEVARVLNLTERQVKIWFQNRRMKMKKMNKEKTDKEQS

The target of the first test is HOXC9 (Homo sapiens, UniProt P31274 178-260, K195R). Kind of test: PBM; 200 nM protein, PBS. As to conditions: dsDNA, one strand shown.
Chain of HOXC9 (Homo sapiens, UniProt P31274 178-260, K195R) (P31274 178-260 K195R): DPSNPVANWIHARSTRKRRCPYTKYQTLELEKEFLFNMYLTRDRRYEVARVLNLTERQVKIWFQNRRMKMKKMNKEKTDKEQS
On to ATTGTATG, for which the binding signal was 11.1 upbm affinity estimate (log intensity, higher = more binding, comparable within an allelic series).
Same read-out and setting: for CACCATTA the value was 11.9 upbm affinity estimate (log intensity, higher = more binding, comparable within an allelic series); for AGGACGTG, 9.73 upbm affinity estimate (log intensity, higher = more binding, comparable within an allelic series).
On to AGTATAAC, for which the binding signal was 11 upbm affinity estimate (log intensity, higher = more binding, comparable within an allelic series).
As for AGGGGGTG, the binding signal is 9.33 upbm affinity estimate (log intensity, higher = more binding, comparable within an allelic series).
Still for that read-out and setting: for CATTTAGA the value was 11.1 upbm affinity estimate (log intensity, higher = more binding, comparable within an allelic series).
With ACTTTACG, the binding signal is 11.5 upbm affinity estimate (log intensity, higher = more binding, comparable within an allelic series).
Same read-out and setting: for CGGTCCAG the value was 9.64 upbm affinity estimate (log intensity, higher = more binding, comparable within an allelic series); for CTGTTATA, 11.5 upbm affinity estimate (log intensity, higher = more binding, comparable within an allelic series); for AGGCTCCC, 9.39 upbm affinity estimate (log intensity, higher = more binding, comparable within an allelic series).
For the sequence TAAGAATA, the binding signal was 10.9 upbm affinity estimate (log intensity, higher = more binding, comparable within an allelic series).
Turning to TCCTTCGA, the binding signal was 9.75 upbm affinity estimate (log intensity, higher = more binding, comparable within an allelic series).
On the same count and under the same terms, for CCGTTATA the value was 11.3 upbm affinity estimate (log intensity, higher = more binding, comparable within an allelic series); for TAAAGTGA, 11.3 upbm affinity estimate (log intensity, higher = more binding, comparable within an allelic series).
Still for that read-out and setting: for CGGGAGCC the value was 9.62 upbm affinity estimate (log intensity, higher = more binding, comparable within an allelic series); for CGGTGCCA, 9.43 upbm affinity estimate (log intensity, higher = more binding, comparable within an allelic series).
Same read-out and setting: for CGTAAAGA the value was 11.1 upbm affinity estimate (log intensity, higher = more binding, comparable within an allelic series).
In the case of ATAATAAC, the binding signal is 12 upbm affinity estimate (log intensity, higher = more binding, comparable within an allelic series).
In the case of ATCTTTAA, the binding signal is 11.4 upbm affinity estimate (log intensity, higher = more binding, comparable within an allelic series).
On to CTGGACGC, for which the binding signal was 9.6 upbm affinity estimate (log intensity, higher = more binding, comparable within an allelic series).
Still for that read-out and setting: for GGGGGGCA the value was 9.42 upbm affinity estimate (log intensity, higher = more binding, comparable within an allelic series).
On to ATCTACTA, for which the binding signal is 11 upbm affinity estimate (log intensity, higher = more binding, comparable within an allelic series).
With ATGTTAAC, the binding signal is 11.1 upbm affinity estimate (log intensity, higher = more binding, comparable within an allelic series).
The same measure, in the same setting: for GAGAGCTC the value was 9.48 upbm affinity estimate (log intensity, higher = more binding, comparable within an allelic series); for AGACCAGG, 9.63 upbm affinity estimate (log intensity, higher = more binding, comparable within an allelic series).
The same measure, in the same setting: for CGCATTTA the value was 11.1 upbm affinity estimate (log intensity, higher = more binding, comparable within an allelic series); for ATTATCGG, 11.3 upbm affinity estimate (log intensity, higher = more binding, comparable within an allelic series); for ATTTAACA, 11.6 upbm affinity estimate (log intensity, higher = more binding, comparable within an allelic series).
Consider TTATACAA, for which the binding signal was 11.1 upbm affinity estimate (log intensity, higher = more binding, comparable within an allelic series).
With GAGATAAA, the binding signal was 11.1 upbm affinity estimate (log intensity, higher = more binding, comparable within an allelic series).
For the sequence CGTTAAAG, the binding signal is 11.3 upbm affinity estimate (log intensity, higher = more binding, comparable within an allelic series).
Regarding AGCCGACC, the binding signal is 9.56 upbm affinity estimate (log intensity, higher = more binding, comparable within an allelic series).
The same measure, in the same setting: for CTGCATAA the value was 11.2 upbm affinity estimate (log intensity, higher = more binding, comparable within an allelic series).
Same read-out and setting: for CCTCCAGG the value was 9.43 upbm affinity estimate (log intensity, higher = more binding, comparable within an allelic series); for AGTATTAT, 11.6 upbm affinity estimate (log intensity, higher = more binding, comparable within an allelic series); for ATATTGCA, 11.2 upbm affinity estimate (log intensity, higher = more binding, comparable within an allelic series).
On the same count and under the same terms, for ATATGAAA the value was 11.4 upbm affinity estimate (log intensity, higher = more binding, comparable within an allelic series).
On to GCCCCAGC, for which the binding signal was 9.66 upbm affinity estimate (log intensity, higher = more binding, comparable within an allelic series).
For the sequence CCCCAGCC, the binding signal is 9.49 upbm affinity estimate (log intensity, higher = more binding, comparable within an allelic series).
The same measure, in the same setting: for CCGGAAGG the value was 9.63 upbm affinity estimate (log intensity, higher = more binding, comparable within an allelic series).

The next test addresses HOXC9 (Homo sapiens, UniProt P31274 178-260). The test can be described thus: PBM; 200 nM protein, PBS. The settings on record: dsDNA, one strand shown.
For the sequence ATTGTATG, the binding signal is 11 upbm affinity estimate (log intensity, higher = more binding, comparable within an allelic series).
Regarding CACCATTA, the binding signal is 11.9 upbm affinity estimate (log intensity, higher = more binding, comparable within an allelic series).
On the same count and under the same terms, for AGGACGTG the value was 9.75 upbm affinity estimate (log intensity, higher = more binding, comparable within an allelic series).
For the sequence AGTATAAC, the binding signal was 11 upbm affinity estimate (log intensity, higher = more binding, comparable within an allelic series).
The same measure, in the same setting: for AGGGGGTG the value was 9.51 upbm affinity estimate (log intensity, higher = more binding, comparable within an allelic series).
Same read-out and setting: for CATTTAGA the value was 11.1 upbm affinity estimate (log intensity, higher = more binding, comparable within an allelic series); for ACTTTACG, 11.7 upbm affinity estimate (log intensity, higher = more binding, comparable within an allelic series).
Consider CGGTCCAG, for which the binding signal is 9.66 upbm affinity estimate (log intensity, higher = more binding, comparable within an allelic series).
Still for that read-out and setting: for CTGTTATA the value was 11.5 upbm affinity estimate (log intensity, higher = more binding, comparable within an allelic series).
Take AGGCTCCC: the binding signal is 9.56 upbm affinity estimate (log intensity, higher = more binding, comparable within an allelic series).
Still for that read-out and setting: for TAAGAATA the value was 10.8 upbm affinity estimate (log intensity, higher = more binding, comparable within an allelic series).
The same measure, in the same setting: for TCCTTCGA the value was 9.66 upbm affinity estimate (log intensity, higher = more binding, comparable within an allelic series); for CCGTTATA, 11.3 upbm affinity estimate (log intensity, higher = more binding, comparable within an allelic series); for TAAAGTGA, 11.4 upbm affinity estimate (log intensity, higher = more binding, comparable within an allelic series).
Turning to CGGGAGCC, the binding signal was 9.73 upbm affinity estimate (log intensity, higher = more binding, comparable within an allelic series).
The same measure, in the same setting: for CGGTGCCA the value was 9.52 upbm affinity estimate (log intensity, higher = more binding, comparable within an allelic series); for CGTAAAGA, 11.2 upbm affinity estimate (log intensity, higher = more binding, comparable within an allelic series); for ATAATAAC, 12 upbm affinity estimate (log intensity, higher = more binding, comparable within an allelic series).
Same read-out and setting: for ATCTTTAA the value was 11.3 upbm affinity estimate (log intensity, higher = more binding, comparable within an allelic series); for CTGGACGC, 9.69 upbm affinity estimate (log intensity, higher = more binding, comparable within an allelic series).
On to GGGGGGCA, for which the binding signal is 9.53 upbm affinity estimate (log intensity, higher = more binding, comparable within an allelic series).
Same read-out and setting: for ATCTACTA the value was 10.7 upbm affinity estimate (log intensity, higher = more binding, comparable within an allelic series).
Still for that read-out and setting: for ATGTTAAC the value was 11.1 upbm affinity estimate (log intensity, higher = more binding, comparable within an allelic series); for GAGAGCTC, 9.56 upbm affinity estimate (log intensity, higher = more binding, comparable within an allelic series); for AGACCAGG, 9.68 upbm affinity estimate (log intensity, higher = more binding, comparable within an allelic series).
In the case of CGCATTTA, the binding signal was 11.2 upbm affinity estimate (log intensity, higher = more binding, comparable within an allelic series).
Take ATTATCGG: the binding signal is 11.5 upbm affinity estimate (log intensity, higher = more binding, comparable within an allelic series).
In the case of ATTTAACA, the binding signal was 11.6 upbm affinity estimate (log intensity, higher = more binding, comparable within an allelic series).
Same read-out and setting: for TTATACAA the value was 11.1 upbm affinity estimate (log intensity, higher = more binding, comparable within an allelic series); for GAGATAAA, 11.1 upbm affinity estimate (log intensity, higher = more binding, comparable within an allelic series).
Same read-out and setting: for CGTTAAAG the value was 11.4 upbm affinity estimate (log intensity, higher = more binding, comparable within an allelic series); for AGCCGACC, 9.71 upbm affinity estimate (log intensity, higher = more binding, comparable within an allelic series); for CTGCATAA, 11.1 upbm affinity estimate (log intensity, higher = more binding, comparable within an allelic series).
Still for that read-out and setting: for CCTCCAGG the value was 9.47 upbm affinity estimate (log intensity, higher = more binding, comparable within an allelic series).
As to AGTATTAT, the binding signal was 11.6 upbm affinity estimate (log intensity, higher = more binding, comparable within an allelic series).
On the same count and under the same terms, for ATATTGCA the value was 11.2 upbm affinity estimate (log intensity, higher = more binding, comparable within an allelic series); for ATATGAAA, 11.3 upbm affinity estimate (log intensity, higher = more binding, comparable within an allelic series); for GCCCCAGC, 9.84 upbm affinity estimate (log intensity, higher = more binding, comparable within an allelic series).
Still for that read-out and setting: for CCCCAGCC the value was 9.68 upbm affinity estimate (log intensity, higher = more binding, comparable within an allelic series).
The same measure, in the same setting: for CCGGAAGG the value was 9.81 upbm affinity estimate (log intensity, higher = more binding, comparable within an allelic series).
